Data as given in the supplement of paper PMC12819154, “High-throughput peptide-centric local stability assay extends protein–ligand identification to membrane proteins, tissues and bacteria” (Nature Structural & Molecular Biology, 2025).

Compound: Nc1ncnc2c1ncn2[C@@H]1O[C@H](COP(=O)(O)OP(=O)(O)OP(=O)(O)O)[C@@H](O)[C@H]1O [adenosine 5'-triphosphate]
Experiment: log2 fold change of tryptic peptide abundance, ligand vs vehicle (limited proteolysis) (log2 ratio); higher = more trypsin-susceptible (destabilized)
Details: ligand concentration: 5 mM; sample: E. coli desalted lysate; replicate design: treated before aliquoting
Procedure: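 HT-PELSA: desalted E. coli K-12 BW25113 lysate (with 12 mM MgCl2) incubated with 5 mM ATP (pH 7) or water for 30 min at 25 C, then a 4 min trypsin pulse at 22 C. Peptides were quantified by DIA-MS (4 replicates). Value is the peptide log2 fold change (treated/control); negative = stabilized. Scale: negative = ligand-stabilized region.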
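Note: lysate desalted by size exclusion to strip endogenous ATP, peptide intensities built from DIA-NN precursor signals, and peptides missing any value discarded before comparison.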

Sequence of UniProt P00893 (P00893 whole entry): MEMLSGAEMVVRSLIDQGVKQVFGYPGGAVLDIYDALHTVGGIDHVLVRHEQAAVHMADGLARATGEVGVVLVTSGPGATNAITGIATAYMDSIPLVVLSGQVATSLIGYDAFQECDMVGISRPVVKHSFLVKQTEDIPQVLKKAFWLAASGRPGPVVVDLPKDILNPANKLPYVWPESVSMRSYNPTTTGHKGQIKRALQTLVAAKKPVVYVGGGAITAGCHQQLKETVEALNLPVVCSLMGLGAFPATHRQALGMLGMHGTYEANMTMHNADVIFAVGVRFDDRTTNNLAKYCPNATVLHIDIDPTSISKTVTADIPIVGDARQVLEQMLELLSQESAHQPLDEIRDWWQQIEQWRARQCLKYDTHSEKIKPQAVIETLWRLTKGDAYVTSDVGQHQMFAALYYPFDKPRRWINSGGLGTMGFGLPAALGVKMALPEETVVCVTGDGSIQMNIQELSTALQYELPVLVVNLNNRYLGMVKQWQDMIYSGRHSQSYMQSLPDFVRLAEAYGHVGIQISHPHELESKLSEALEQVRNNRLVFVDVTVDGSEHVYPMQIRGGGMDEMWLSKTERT
Sequence of UniProt P31548 (P31548 whole entry): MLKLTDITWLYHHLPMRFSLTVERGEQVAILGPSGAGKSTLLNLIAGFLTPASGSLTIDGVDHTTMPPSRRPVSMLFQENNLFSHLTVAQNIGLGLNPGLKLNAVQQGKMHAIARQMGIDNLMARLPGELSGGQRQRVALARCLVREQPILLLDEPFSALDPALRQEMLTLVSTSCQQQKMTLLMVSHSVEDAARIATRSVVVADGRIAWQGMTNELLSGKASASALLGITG
Sequence of UniProt P52598 (P52598 whole entry): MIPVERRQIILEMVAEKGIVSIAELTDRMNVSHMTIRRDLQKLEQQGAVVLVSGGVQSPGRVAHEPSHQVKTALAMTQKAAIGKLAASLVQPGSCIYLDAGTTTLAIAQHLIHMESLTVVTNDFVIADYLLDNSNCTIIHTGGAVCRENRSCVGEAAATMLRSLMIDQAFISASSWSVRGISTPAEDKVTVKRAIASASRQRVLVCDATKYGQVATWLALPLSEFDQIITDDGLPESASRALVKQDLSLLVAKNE
Sequence of UniProt P08997 (P08997 whole entry): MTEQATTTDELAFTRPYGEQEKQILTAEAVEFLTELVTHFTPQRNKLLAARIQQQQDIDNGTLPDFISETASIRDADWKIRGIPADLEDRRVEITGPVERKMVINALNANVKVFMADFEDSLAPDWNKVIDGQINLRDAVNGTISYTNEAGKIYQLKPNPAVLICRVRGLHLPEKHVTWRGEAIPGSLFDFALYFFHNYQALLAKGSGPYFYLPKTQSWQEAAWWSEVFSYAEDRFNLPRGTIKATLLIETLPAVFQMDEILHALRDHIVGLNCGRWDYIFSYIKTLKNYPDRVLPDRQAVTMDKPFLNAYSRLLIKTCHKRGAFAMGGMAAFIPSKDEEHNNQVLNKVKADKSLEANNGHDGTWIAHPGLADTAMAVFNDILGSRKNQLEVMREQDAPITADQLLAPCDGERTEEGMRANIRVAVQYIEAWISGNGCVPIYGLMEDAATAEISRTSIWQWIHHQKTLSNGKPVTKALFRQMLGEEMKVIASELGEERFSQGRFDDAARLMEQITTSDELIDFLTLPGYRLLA
Sequence of UniProt P10907 (P10907 whole entry): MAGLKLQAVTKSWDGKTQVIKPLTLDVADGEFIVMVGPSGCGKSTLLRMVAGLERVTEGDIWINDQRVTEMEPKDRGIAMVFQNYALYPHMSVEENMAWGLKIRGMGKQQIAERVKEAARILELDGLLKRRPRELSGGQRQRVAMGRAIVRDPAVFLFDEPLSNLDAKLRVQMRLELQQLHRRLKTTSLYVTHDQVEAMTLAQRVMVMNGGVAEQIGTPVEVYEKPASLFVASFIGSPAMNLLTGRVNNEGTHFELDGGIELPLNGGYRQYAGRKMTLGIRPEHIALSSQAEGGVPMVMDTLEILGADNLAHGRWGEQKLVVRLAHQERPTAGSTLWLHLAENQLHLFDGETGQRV
Sequence of UniProt P77555 (P77555 whole entry): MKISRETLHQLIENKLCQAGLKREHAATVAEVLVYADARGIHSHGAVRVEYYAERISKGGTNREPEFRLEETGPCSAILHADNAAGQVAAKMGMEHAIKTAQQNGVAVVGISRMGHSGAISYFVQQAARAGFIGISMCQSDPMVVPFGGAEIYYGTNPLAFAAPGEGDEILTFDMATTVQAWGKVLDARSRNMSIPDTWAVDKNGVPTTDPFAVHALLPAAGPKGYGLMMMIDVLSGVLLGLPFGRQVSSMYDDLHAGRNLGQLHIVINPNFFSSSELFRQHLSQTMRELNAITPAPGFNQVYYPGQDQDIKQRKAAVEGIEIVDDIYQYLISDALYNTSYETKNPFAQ
Sequence of UniProt P39410 (P39410 whole entry): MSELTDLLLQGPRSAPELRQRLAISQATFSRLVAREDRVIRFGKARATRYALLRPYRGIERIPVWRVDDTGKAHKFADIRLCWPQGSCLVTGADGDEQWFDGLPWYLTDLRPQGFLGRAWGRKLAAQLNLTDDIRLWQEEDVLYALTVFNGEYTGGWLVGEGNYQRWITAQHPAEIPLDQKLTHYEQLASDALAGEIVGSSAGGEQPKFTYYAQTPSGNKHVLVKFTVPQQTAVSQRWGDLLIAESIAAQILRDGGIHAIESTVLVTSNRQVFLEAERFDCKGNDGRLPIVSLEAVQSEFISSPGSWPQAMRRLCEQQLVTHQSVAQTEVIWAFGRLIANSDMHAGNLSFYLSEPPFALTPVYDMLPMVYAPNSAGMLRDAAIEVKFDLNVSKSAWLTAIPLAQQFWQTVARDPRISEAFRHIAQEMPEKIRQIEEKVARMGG
Sequence of UniProt P77148 (P77148 whole entry): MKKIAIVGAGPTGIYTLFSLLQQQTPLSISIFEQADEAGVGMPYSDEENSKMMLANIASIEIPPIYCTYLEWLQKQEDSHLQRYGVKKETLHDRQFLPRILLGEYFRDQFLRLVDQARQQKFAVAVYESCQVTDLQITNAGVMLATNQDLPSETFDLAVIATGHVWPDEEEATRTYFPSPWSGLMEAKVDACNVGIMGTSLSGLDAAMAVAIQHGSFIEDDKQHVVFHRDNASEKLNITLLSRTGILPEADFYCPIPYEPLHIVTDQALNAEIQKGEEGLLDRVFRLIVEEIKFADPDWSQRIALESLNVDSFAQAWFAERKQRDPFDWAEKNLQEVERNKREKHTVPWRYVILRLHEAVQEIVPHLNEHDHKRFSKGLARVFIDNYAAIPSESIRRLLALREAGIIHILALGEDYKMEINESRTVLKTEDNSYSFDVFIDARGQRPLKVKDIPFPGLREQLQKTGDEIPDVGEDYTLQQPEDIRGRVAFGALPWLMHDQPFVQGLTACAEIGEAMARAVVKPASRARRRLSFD
Sequence of UniProt P30014 (P30014 whole entry): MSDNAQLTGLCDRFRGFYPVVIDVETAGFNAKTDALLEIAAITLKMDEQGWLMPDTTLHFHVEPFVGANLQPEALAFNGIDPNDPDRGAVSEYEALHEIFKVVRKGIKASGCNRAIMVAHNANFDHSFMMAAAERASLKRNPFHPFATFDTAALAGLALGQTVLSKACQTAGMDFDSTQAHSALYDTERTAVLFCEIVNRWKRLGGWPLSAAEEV
Sequence of UniProt P00562 (P00562 whole entry): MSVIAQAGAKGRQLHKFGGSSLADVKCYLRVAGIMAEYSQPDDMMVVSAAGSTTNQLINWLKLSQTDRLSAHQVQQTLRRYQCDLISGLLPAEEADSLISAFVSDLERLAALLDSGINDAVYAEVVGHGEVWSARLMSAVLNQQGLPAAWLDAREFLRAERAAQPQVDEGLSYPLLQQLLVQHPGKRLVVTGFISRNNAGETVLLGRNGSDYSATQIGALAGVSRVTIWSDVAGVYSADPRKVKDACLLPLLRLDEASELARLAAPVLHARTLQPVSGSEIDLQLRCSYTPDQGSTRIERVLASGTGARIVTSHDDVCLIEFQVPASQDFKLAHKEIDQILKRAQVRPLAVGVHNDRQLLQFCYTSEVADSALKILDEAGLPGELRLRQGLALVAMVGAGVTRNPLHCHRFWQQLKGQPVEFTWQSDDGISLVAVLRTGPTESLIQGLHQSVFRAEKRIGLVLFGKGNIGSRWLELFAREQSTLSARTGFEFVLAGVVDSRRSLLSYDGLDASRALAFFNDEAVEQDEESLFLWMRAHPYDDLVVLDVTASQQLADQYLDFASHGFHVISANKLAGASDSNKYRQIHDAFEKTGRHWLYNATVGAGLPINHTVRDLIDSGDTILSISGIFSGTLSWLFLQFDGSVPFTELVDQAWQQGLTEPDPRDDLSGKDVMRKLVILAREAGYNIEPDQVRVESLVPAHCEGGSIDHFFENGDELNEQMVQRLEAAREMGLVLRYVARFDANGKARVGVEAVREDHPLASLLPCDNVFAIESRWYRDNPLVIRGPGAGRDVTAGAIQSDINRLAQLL
Sequence of UniProt P27300 (P27300 whole entry): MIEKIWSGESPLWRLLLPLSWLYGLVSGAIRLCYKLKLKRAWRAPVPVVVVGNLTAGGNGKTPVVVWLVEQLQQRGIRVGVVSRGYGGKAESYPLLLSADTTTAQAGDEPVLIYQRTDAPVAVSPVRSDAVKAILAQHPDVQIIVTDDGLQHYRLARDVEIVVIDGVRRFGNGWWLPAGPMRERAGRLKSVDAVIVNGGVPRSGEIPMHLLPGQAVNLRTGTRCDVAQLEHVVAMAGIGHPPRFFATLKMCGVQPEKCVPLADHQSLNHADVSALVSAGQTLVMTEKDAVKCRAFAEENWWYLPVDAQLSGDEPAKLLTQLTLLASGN
Sequence of UniProt P45955 (P45955 whole entry): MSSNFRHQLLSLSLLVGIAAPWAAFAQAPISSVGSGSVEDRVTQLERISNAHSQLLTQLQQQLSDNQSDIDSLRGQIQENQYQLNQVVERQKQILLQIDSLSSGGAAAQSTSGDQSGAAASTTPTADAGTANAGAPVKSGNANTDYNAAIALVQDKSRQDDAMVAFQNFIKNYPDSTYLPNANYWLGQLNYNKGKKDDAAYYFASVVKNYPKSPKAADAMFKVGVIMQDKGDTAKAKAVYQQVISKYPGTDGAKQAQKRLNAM

Target | log2 fold change
UniProt P37765 (peptide sequence: EIESIIEAGRVSVDGK, peptide start residue: 19) | 0.997
UniProt P39410 (peptide sequence: HIAQEMPEKIR, peptide start residue: 422) | -1.96
UniProt P30014 (peptide sequence: TAVLFCEIVNR, peptide start residue: 190) | -2.04
UniProt P0ACW4 (peptide sequence: GGISHCTAGGK, peptide start residue: 30) | -0.911
UniProt P37671 (peptide sequence: SYWESHQHEIQPLTR, peptide start residue: 174) | -0.718
UniProt Q46802 (peptide sequence: GAFTGASANGK, peptide start residue: 347) | -0.841
UniProt P32662 (peptide sequence: TMGKPPVDDDIPAEEQVR, peptide start residue: 75) | 0.514
UniProt P00893 (peptide sequence: HSQSYMQSLPDFVR, peptide start residue: 493) | 0.316
UniProt P08997 (peptide sequence: TLSNGKPVTK, peptide start residue: 467) | -0.591
UniProt P10907 (peptide sequence: ILELDGLLK, peptide start residue: 121) | -0.369
UniProt P08194 (peptide sequence: AEQELTAK, peptide start residue: 235) | -0.739
UniProt P76196 (peptide sequence: VVEQLLAMR, peptide start residue: 47) | -0.864
UniProt P31548 (peptide sequence: LPGELSGGQR, peptide start residue: 126) | -0.702
UniProt P45522 (peptide sequence: TLVTLGMHPHQAQR, peptide start residue: 530) | 0.604
UniProt P00393 (peptide sequence: ISAAAHNELTK, peptide start residue: 228) | -0.559
UniProt P77148 (peptide sequence: ILLGEYFR, peptide start residue: 100) | -0.452
UniProt P07604 (peptide sequence: YAWPGNVR, peptide start residue: 410) | -1.06
UniProt P35340 (peptide sequence: MTLTEIVAKIDTGAEKR, peptide start residue: 186) | 1.22
UniProt P31455 (peptide sequence: AYPGLVNVPR, peptide start residue: 290) | -1.05
UniProt P00562 (peptide sequence: ILDEAGLPGELR, peptide start residue: 375) | 0.23
UniProt P77555 (peptide sequence: VEYYAER, peptide start residue: 49) | -0.74
UniProt P31660 (peptide sequence: SGNDLHYR, peptide start residue: 38) | 1.29
UniProt P52598 (peptide sequence: SCVGEAAATMLR, peptide start residue: 151) | -0.421
UniProt P20966 (peptide sequence: FAGKPMYR, peptide start residue: 175) | 1.06
UniProt P09546 (peptide sequence: IYAPVGTHETLLAYLVRR, peptide start residue: 539) | 0.991
UniProt P45955 (peptide sequence: AVYQQVISKYPGTDGAK, peptide start residue: 238) | 0.687
UniProt P21866 (peptide sequence: RHSATTAPDPLVK, peptide start residue: 118) | 1.65
UniProt P27300 (peptide sequence: SVDAVIVNGGVPR, peptide start residue: 190) | -2.1
UniProt P11446 (peptide sequence: GAAAQAVQCANIR, peptide start residue: 312) | -0.854
